# Screens (PubChem)
# DT40 TDP1 CPT = DT40-hTDP1 cell growth loss with CPT; chicken DT40 Tdp1-/-;hTDP1 cells + 20 nM CPT, ATP luminescence, 48 h; Potency, µM (doses to about 46.2 µM), for inactives: top-dose activity change, negative = growth inhibition, actives largely listed as inhibitors; actives 12% (n = 420,000); also: potency is read from the fitted curve at half-maximal effect; nearly all actives have a fitted effect of over 55% in size
#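 Chicken DT40 Tdp1-/- cells complemented with human TDP1, 400 cells/well, exposed to compounds plus 20 nM camptothecin for at least 48 h at 37 C; viability read as ATP content by CellTiter-Glo luminescence.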
# IL1B secr inh = inflammasome signaling inhibition, IL-1 beta readout. THP-1 LPS/ATP IL-1B secretion, AlphaLISA, 16 h; stronger effect = lower value. activity change, % at 57.5 µM. actives 4.7% (n = 360,000). AID 743279; in the data active = activity change below about -50%; inconclusive = mostly about -30% to -49%
#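 Secreted IL-1B measured by AlphaLISA bead assay after 16 h compound exposure of THP-1 cells; compounds (final up to 57.5 uM) added 1 h before LPS (250 ng/mL) and ATP (1.25 mM) stimulation; lower signal means less secretion.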
# DT40 TDP1 no CPT = qHTS for Inhibitors of human tyrosyl-DNA phosphodiesterase 1 (TDP1): qHTS in cells in absence of CPT; AID 686978, 2013; actives 15% (n = 420,000); DT40 Tdp1-/- hTDP1 cells, no CPT, ATP luminescence, 48 h; Potency, µM (top dose mostly 46.2 µM), without a hit: top-dose activity change, negative = growth inhibition, actives largely listed as inhibitors; also: potency is read from the fitted curve at half-maximal effect; nearly all actives have a fitted effect of over 55% in size
#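 DT40 Tdp1-/-;hTDP1 cells, no CPT (DMSO vehicle only), 400 cells/well; compounds pin-transferred; ≥48 hr, 37 °C; CellTiter-Glo 30 min RT dark, luminescence read.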
# HT1080-NT tox = kills 2HG-producing HT-1080-NT fibrosarcoma cells; HT-1080-NT fibrosarcoma viability, CellTiter-Glo ATP luminescence, 48 h; Potency, µM (doses to about 46.1 µM), inactives show top-dose activity, negative = less viability, usual class: cytotoxic; actives 1.6% (n = 360,000); AID 686970;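 also: NT is the 2HG producing partner of a matched IDH1 knockdown line; potency is read from the fitted curve at half-maximal effect; 0% = DMSO-treated cells and -100% = media-only wells without cells; nearly all actives have a fitted effect of over 55% in size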
#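 HT-1080-NT; 750 cells/well; 5% FBS RPMI; 48 h compound, 37 degrees C; CellTiter-Glo luminescence; curve fitting and curve-class assignment.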
# ALOX12 inh = blocks human arachidonate 12S-lipoxygenase; P18054; purified 12hLO, xylenol orange hydroperoxide absorbance; Potency, µM (series often up to 108 µM), inactives show top-dose activity change, negative = inhibition, actives largely listed as inhibitors; actives 1.1% (n = 580,000); also: potency is read from the fitted curve at half-maximal effect
# Target sequence (P18054 whole entry, looked up): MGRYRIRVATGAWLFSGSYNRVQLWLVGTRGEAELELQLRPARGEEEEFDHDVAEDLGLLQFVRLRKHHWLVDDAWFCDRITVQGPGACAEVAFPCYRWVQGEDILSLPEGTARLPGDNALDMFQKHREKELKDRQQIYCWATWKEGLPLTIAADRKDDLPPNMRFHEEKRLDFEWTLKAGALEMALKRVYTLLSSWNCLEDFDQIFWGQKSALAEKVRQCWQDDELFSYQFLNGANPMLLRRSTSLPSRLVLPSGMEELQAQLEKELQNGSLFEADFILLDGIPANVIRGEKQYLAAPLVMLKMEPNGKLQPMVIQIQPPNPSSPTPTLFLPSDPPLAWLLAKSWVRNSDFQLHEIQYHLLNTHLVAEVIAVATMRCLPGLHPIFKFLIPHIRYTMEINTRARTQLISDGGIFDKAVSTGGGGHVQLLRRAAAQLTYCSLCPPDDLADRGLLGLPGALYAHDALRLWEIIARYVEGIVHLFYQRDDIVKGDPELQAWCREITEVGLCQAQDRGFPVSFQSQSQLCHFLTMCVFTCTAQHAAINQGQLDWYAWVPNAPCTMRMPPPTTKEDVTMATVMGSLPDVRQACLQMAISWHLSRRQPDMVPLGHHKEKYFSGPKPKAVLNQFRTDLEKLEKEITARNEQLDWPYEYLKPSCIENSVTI
#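 Hydroperoxide product was detected by ferrous iron/xylenol orange as the 573 to 405 nm absorbance ratio. Arachidonic acid at 40 uM (final) was turned over for 30 min at room temperature by 150 nM human 12hLO, pH 7.0 Hepes buffer, after 15 min compound preincubation.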
# HT1080 IDH1KD tx = toxicity to HT-1080 IDH1 knockdown cells (counter line) | HT-1080 IDH1 knockdown viability, ATP luminescence, 48 h | Potency, µM (series often up to 46.1 µM), for the others: at the top dose activity, negative = toxicity, hits mostly cytotoxic | actives 2% (n = 360,000) | AID 686971;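 also: potency is read from the fitted curve at half-maximal effect; 0% = DMSO wells and -100% = cell-free medium wells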
#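 CellTiter-Glo luminescence after 48 h compound exposure at 37 degrees C of IDH1-knockdown HT-1080 cells in 5% FBS RPMI. %Activity scaled between DMSO wells and cell-free media wells, with curves fitted and assigned curve classes.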
# An asterisk follows results filed as active; i = inactive; ? = inconclusive; . = no result given; ! = not confirmed by another sample; [ ] = remark or other dose. Many of the other results were omitted from the sample, so hits are more common in it than they were. Unless noted, calls follow the shape of the dose curve; as a rule, active = well fitted curve in the direction sought with a large enough effect; inconclusive = small, poorly fitted or top-dose-only effect, or another doubt; inactive = no such curve, though single readings can be large; an effect the other way counts as inactive or inconclusive. Unless noted, % is scaled to controls: 0 for no effect and ±100 for the full control effect.
SMILES,DT40 TDP1 CPT,IL1B secr inh,DT40 TDP1 no CPT,HT1080-NT tox,ALOX12 inh,HT1080 IDH1KD tx
Cc1ccnc(NC(=O)Cc2ccc(Cl)cc2)c1,.,.,.,.,23%,.
CC(C)(C)c1ccccc1NC(=O)CSc1ncnc2ccccc12,.,.,.,.,3%,.
Cc1cnc(-c2ccccc2)n1CCNS(=O)(=O)c1ccccc1,.,.,.,.,33%,.
COCCN(Cc1cc2cc(C)cc(C)c2nc1Cl)C(=O)Nc1ccccc1,4.6µM*,38,3.3µM*,10µM*,20%,7.1µM*
CCCCCC(=O)N[C@@H](Cn1cc(F)c(=O)[nH]c1=O)C(=O)O,.,.,.,.,6%[176 µM],.
Cc1cc(C)c2oc(C(=O)Nc3cccc(Cl)c3C)cc(=O)c2c1,.,.,.,.,-1%,.
Cc1c(C(=O)Nc2ccncc2)sc2nc(-c3ccccc3)cn12,18µM*,19,10µM*,2%,30%,-6%
CCOc1ccc(NC(=O)C2CCN(c3nc4ccccc4[nH]3)CC2)cc1,?,.,23µM*,.,?,.
CSc1ccc(-c2cccc([N+](=O)[O-])c2)nn1,16%,-6,-29%,-17%,-9%,-4%
CCCN1C(=O)C(Cc2nc3ccccc3c(=O)n2-c2ccc(OC)cc2)c2cc(C)ccc21 (stereo unspecified),9.2µM*,.,4.1µM*,.,?,.
CCOc1ccc(CCNC(=O)CCc2c(C)nc3c(c(C)nn3-c3ccccc3)c2C)cc1OCC,15µM*,.,13µM*,.,-24%,.
S=C(NCCSc1ccc(Cl)cc1)NC1CCCC1,.,.,.,.,28µM*,.
CCOC(=O)CC(NC(=O)c1cc2cc(Cl)ccc2oc1=O)c1ccccc1Cl (stereo unspecified),.,.,.,.,47%,.
CCOC(=O)c1cnc2c(c(C)nn2C)c1Oc1ccc(Cl)cc1,16µM*,28,?,-22%,?,-27%
Nc1nc(=S)c2ncn(C3OC(CO)CC3O)c2[nH]1 (stereo unspecified),-18%,49,12µM*,-19%,?,?
Cc1noc(C)c1S(=O)(=O)N1CCC(C(=O)N2CCN(c3ccccc3Cl)CC2)CC1,?,-6,21µM*,-1%,26%,-5%
CN(C)c1nc(-c2ccccc2)nc2c1CCN(C(=O)C1CC13CCC3)C2 (stereo unspecified),.,.,.,.,46%,.
Cc1ccc(S(=O)(=O)Nc2ccccc2CNc2ccc(Br)cn2)cc1,?,-7,29µM*,-16%,-14%,-24%
Cc1nn(C)c(C)c1NS(=O)(=O)c1ccc(N2CCCC2=O)cc1,18µM*,-57*,16µM*,-29%,25%,?
CCOC(=O)c1cc2c(=O)n3ccccc3nc2n(CC2CCCO2)c1=NC(=O)c1ccccc1C (stereo unspecified),8%,.,0%,.,-30%,.
COc1ccccc1C(=O)NNc1ncc(C)s1,?,-2,?,12%,2%,3%
CCOC(=O)c1ccc(NC(=S)NCCNC(C)=O)cc1,.,.,.,.,2%,.
O=[N+]([O-])c1ccc(N/N=C/c2cccnc2)cc1,5.8µM*,-17,6.5µM*,-26%,?,7.3µM*
CCOC(=O)c1c(-c2ccccc2)csc1NC(=O)CSc1nnnn1C,18µM*,-8,?,?,27%,11µM*
Cc1cc(OCC(=O)Nc2ccccc2N2CCN(S(C)(=O)=O)CC2)ccc1Cl,.,.,.,.,18%,.
SMILES,DT40 TDP1 CPT,IL1B secr inh,DT40 TDP1 no CPT,HT1080-NT tox,ALOX12 inh,HT1080 IDH1KD tx
COc1ccc(C(=O)NCc2ccc3c(c2)CCN3C(=O)c2ccccc2)cc1,23µM*,.,23µM*,.,2%,.
c1ccc(OCCN2CCNCC2)cc1,-10%,10,-5%,10%,?,11%
COC(=O)c1c(NC(=O)C2CCCCC2)sc(C(=O)N2CCOCC2)c1C,.,.,.,.,-28%,.
CC(=O)Nc1ccc(N2CCCCC2)c(C(=O)Nc2cccc(C)c2)c1,?,-6,9.2µM*,-7%,?,?
COc1ccc2c(=O)cc(C(F)(F)C(F)(F)F)oc2c1,-1%,17,0%,4%,24%,6%
CCOP(=O)(OCC)C(NC(C)=O)C(=O)c1ccccc1 (stereo unspecified),-5%,-22,3.7µM*,1%,-4%,-2%
CCCCCCCN1C(Nc2ccccc2)=NC[C@@H]1Cc1ccccc1,?,-16,18µM*,?,-6%,?
COCCn1c(=O)c2c(nc3n2CCCN3Cc2ccccc2)n(C)c1=O,14%,10,3%,10%,0%,9%
NC(=O)c1ccc(N2CCN(c3ncc(C(F)(F)F)cc3Cl)CC2)cc1,-2%,-25,14%,2%,1%,7%
CC(NC(=O)C(C)N1CCN(S(=O)(=O)c2ccccc2)CC1)c1ccccc1 (stereo unspecified),-15%,0,-16%,-5%,?,6%
COc1cccc(Cn2c(=O)c(-c3ccc(F)cc3)nc3cnc(N4CCNCC4)nc32)c1,13µM*,.,23µM*,.,?,.
O=C1/C(=C/c2cccs2)SC(=S)N1CCCC(=O)N(CCO)c1ccccc1,?,?,?,-10%,-13%,-1%
CN(C)CCNC(=O)c1cc(-c2ccccc2F)cc2c1OCCN2Cc1cccnc1,.,.,.,.,4%[176 µM],.
Cc1ccc(/C=C2\C(=O)ON=C2c2ccccc2)o1,-8%,0,0%,6%,?,9%
Cc1ccc(CCNC(=O)CCc2cn(Cc3ccccc3C)c3ccccc23)cc1,18µM*,.,16µM*,.,-12%,.
COc1ccc2oc(C(=O)N3CCN(c4ncccn4)CC3)c(C)c2c1,-30%,14,-16%,0%,498%,7%
Cc1ccccc1NC(=O)c1sc2nc(-c3cc4ccccc4oc3=O)[nH]c(=O)c2c1C,8.2µM*,.,?,.,-18%,.
CN(CC(=O)Nc1ccccc1Br)C(=O)c1ccccc1OCc1ccc(Cl)cc1,?,-59*,18µM*,-2%,8%,-9%
O=C(Cn1cnc2onc(-c3ccc(F)cc3)c2c1=O)Nc1cccc(C(F)(F)F)c1,23µM*,.,21µM*,.,?,.
Cc1nc(N2CCC(NC(=O)c3ccc4ccccc4n3)CC2)cc(C(F)(F)F)n1,.,.,.,.,-4%,.
COc1ccc(-c2cc3nc(C)c(CCC(=O)N4CCN(c5ccccn5)CC4)c(C)n3n2)c(OC)c1,?,-28,16µM*,-7%,0%,-4%
